According to PubChem BioAssay (NCATS):
Results filed as inconclusive are left out. Calls of active or inactive are those of the source. Calls follow the shape of the full dose curve.

Assay: S16 Schwann cell PMP22 intronic element beta-lactamase assay (AID 624044); also: nearly all actives have a fitted effect of over 15% in size
Details: S16 rat Schwann cells, PMP22 element beta-lactamase FRET, 24 h; ratio activity, negative = inhibition: at 38.3 µM (top of the series)
Summary of the method: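 Rat S16 Schwann cells with beta-Lac driven by a PMP22 intronic element, compound-treated 24 h at 37 °C. LiveBLAzer FRET B/G read: 460 nm normalized to potassium clavulanate vs DMSO; 535 nm FRET as viability; concentration-effect curves classified.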
Potency is read from the fitted curve at half-maximal effect.

| SMILES | Potency |
| --- | --- |
| CC1(Cn2ccnn2)[C@H](C(=O)O)N2C(=O)C[C@H]2S1(=O)=O (stereo not given in full) | 12.6 µM (active) |
| NC(C(=O)O)[C@@H]1CC(Cl)=NO1 (stereo not given in full) | 19.9 µM (active) |
| C[C@]12O[C@H](C[C@]1(O)CO)n1c3ccccc3c3c4c(c5c6ccccc6n2c5c31)CNC4=O | 7.07 µM (active) |
| C[C@H](CCCC(C)(C)O)[C@H]1CC[C@H]2[C@@H]3CC=C4C[C@@H](O)CC[C@]4(C)[C@H]3CC[C@]12C | inactive |
| COc1cc(-c2ccc(-[n+]3nc(-c4ccccc4)nn3-c3ccc([N+](=O)[O-])cc3)c(OC)c2)ccc1-[n+]1nc(-c2ccccc2)nn1-c1ccc([N+](=O)[O-])cc1 | 25.1 µM (active) |
